Source: PubChem BioAssay (several laboratories)
Only some compounds are listed: those with a hit (about 1.4% of all), similar ones and a draw of the others.
SSB-PriA inh: K. pneumoniae PriA-SSBct interaction inhibition; AlphaScreen SSBct-PriA binding, biotinylated peptide; inhibition, % at 33 µM; 0.6% of 430,000 active; AID 1272365; in the data active means inhibition mostly above about 37%, no sharp cut-off; inactive means mostly below about 20%;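 further: plate controls were negative control peptide for no effect and reference peptide for full effect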
PrP 5UTR inh: suppresses PrP 5' UTR mRNA reporter expression | AID 488862 | inhibition, % (test concentration not listed) | cell-based PrP 5' UTR mRNA reporter, plate reader | 0.35% of 340,000 active; in the data active means inhibition above about 52%; further: 0 = median of the neutral control wells
FadD28 binding: inhibitors of Mycobacterium tuberculosis FadD28 bisubstrate binding. FadD28 bisubstrate probe binding, fluorescence polarization. inhibition, % at 12.5 µM. 0.22% of 360,000 active. AID 588549; in the data active means inhibition above about 8.5%, passing the limit was not always enough
PrPC surface inh: cell surface PrPC inhibition, primary TR-FRET screen | TR-FRET read-out | inhibition, % at 13.8 µM | 0.43% of 370,000 active | AID 720596; in the data active means inhibition above about 24%; further: 0% = median of the test wells and 100% = reference compound wells
Vc quorum ag: induces V. cholerae light production without autoinducers | V. cholerae BH1578 lux reporter, luminescence, 6 h | activation, % at 18.7 µM | 0.16% of 350,000 active; in the data active means activation mostly above about 9.7%, no sharp cut-off
PrPC confirm: cell surface PrPC inhibition, TR-FRET confirmation. inhibition, % at 13.8 µM. shares compounds with PrPC surface inh. 65% of 1,500 active. cell surface PrPC level; in the data active means inhibition above about 25%
LD9 cytotox: kills or reduces viability of LD9 cells in PrPc counter-screen; shares compounds with PrPC surface inh; LD9 cells cytotoxicity, luminescence viability; inhibition, % at 13.8 µM; 29% of 1,500 active; AID 743201; in the data active means inhibition above about 9.5%
* = called active by the depositor; i = inactive; x = not tested or not shown; ! = a repeat was not active.

SMILES	SSB-PriA inh	PrP 5UTR inh	FadD28 binding	PrPC surface inh	Vc quorum ag	PrPC confirm	LD9 cytotox
COc1ccc(-c2cc(C(=O)NN=C/C(C)=C/c3ccccc3)[nH]n2)cc1	x	x	x	24.6*	x	20.1	-2.4
CC(C)(C)n1nnnc1C(c1cccs1)N1CCCC2(CCCCC2)C1 (stereo unspecified)	5.1	-18.3	-1.3	1.9	-0.4	x	x
COC(=O)[C@]12C[C@H](CC(=O)N3CCCC3)C(=O)N(CCC3=CCCCC3)C1=C[C@H](C(C)C)O[C@@H]2C1CC1	x	x	x	27.9*	x	30.8*	-3.3
CC(=O)CSc1ncnc2scc(-c3ccc(F)cc3)c12	-11.2	-18.3	-1.1	6.8	-0.3	x	x
CCOc1ccc(/C(O)=C2\C(=O)C(=O)N(c3ccccn3)C2c2ccccc2F)c(C)c1 (stereo unspecified)	x	x	-3.7	34.1*	-0.8	67.2*	-5.1
CCc1nc(SCC(=O)NNC(=O)c2ccc(OC)cc2)c2ccccc2n1	-5.7	-22.6	-3.9	108.8*	-0.4	116.3*	-10.2
CC(=O)Nc1sc2c(c1C#N)CCC(C)C2 (stereo unspecified)	-19.8	-45.9	-3.2	-2.0	-0.8	x	x
Cc1cc(C(O)CCNC(=O)c2c(F)cccc2Cl)c(C)o1 (stereo unspecified)	-15.0	x	x	x	x	x	x
COc1cc(Cn2c3ccc(NC(=O)NCc4ccc(F)cc4)cc3c(=O)n2C)ccc1F	x	x	1.2	13.2	-0.4	x	x
CCC(Sc1nc(-c2ccccc2)c(C#N)c(=O)[nH]1)C(=O)Nc1nnc(C)s1 (stereo unspecified)	-10.8	-18.1	-5.5	28.1*	i	47.8*	-5.7
O=C1C=CC2C3C(=O)N(c4ccccc4)C(=O)C3C1N2Cc1ccccc1 (stereo unspecified)	-19.6	-14.6	-4.2	49.5*	-1.1	3.5	98.9*
Cc1cc(C)cc(NC(=O)c2cccn2-c2ncc(C(F)(F)F)cc2Cl)c1	6.2	-27.0	-4.9	32.0*	i	17.0	2.2
Cc1cccc(NC(=O)Cn2cc(C(=O)C3CC3)c3ccccc32)c1C	-8.8	10.5	x	31.3*	-0.1	23.3	22.0*
COc1ccc(C(=O)NCc2ccccc2-c2ccsc2)c(OC)c1OC	-7.0	x	x	x	x	x	x
COC(=O)[C@]12C[C@H](CC(=O)N3CCCCC3)C(=O)N(CCC3=CCCCC3)C1=C[C@H](C(C)C)O[C@@H]2C1CC1	x	x	x	29.5*	x	31.6*	-2.3
CCC(=O)NNc1nc2c(OC)ccc(OC)c2s1	-4.0	x	x	x	x	x	x
CSc1nc2ccc3nc(N)sc3c2s1	-4.0	x	x	x	x	x	x
CN(C)S(=O)(=O)Oc1cccc(C(=O)Nc2ccc(Cl)cc2)c1	-30.4	-124.2	-6.1	26.9*	i	28.9*	12.2*
CCOc1ccc(C2SCC(=O)Nc3c2c(=O)[nH]n3C2CCCCCC2)cc1 (stereo unspecified)	-5.7	-10.1	0.1	50.6*	i	4.6	-3.4
O=C(c1noc2c1CCCC2)N1CCc2nc3ccc(Cl)cn3c(=O)c2C1	-20.0	x	x	x	x	x	x
Cn1c(=O)c2cc(NC(=O)CCc3ccc4c(c3)OCO4)ccc2n1Cc1ccc(F)cc1	x	x	-1.1	31.4*	-0.4	18.6	5.7
O=C(O)CC1S/C(=N\N=C2CCCCCC2)N(c2ccccc2)C1=O (stereo unspecified)	x	-12.3	-1.4	-1.2	-0.5	x	x
O=C(NC1CCCCCCC1)c1cc(COc2ccc3ncccc3c2)on1	1.8	-21.0	-2.2	28.4*	i	18.6	17.6*
COc1cccc2c(Nc3cccc(Cl)c3)c(C#N)cnc12	-4.0	x	x	x	x	x	x
CCS(=O)(=O)c1ncc(Cl)c(C(=O)Nc2ccc(S(=O)(=O)N(C)c3ccccc3)cc2)n1	12.7	-5.8	7.5	88.9*	0.0	102.2*	96.7*
SMILES	SSB-PriA inh	PrP 5UTR inh	FadD28 binding	PrPC surface inh	Vc quorum ag	PrPC confirm	LD9 cytotox
S=c1nc(Cc2ccccc2)[nH]c2ccccc12	-3.6	1.5	-0.9	31.2*	-0.7	26.3*	-4.3
COc1cc(C#Cc2c(-c3cncn3C)n(C)c3ccc(-c4ccc5[nH]ccc5c4)cc23)cc(OC)c1	5.2	-38.3	-5.2	27.2*	1.2	16.1	14.2*
CCc1cccc(CC)c1NC(=O)CO/N=C(\C)c1cccs1	x	1.1	-2.5	34.5*	2.3	29.7*	-6.4
N#Cc1c(-c2ccco2)nc(SCc2ccc(F)cc2)[nH]c1=O	7.1	-2.2	-20.1	94.8*	0.0	121.1*	-6.8
O=C(Cc1ccccc1Cl)NCC#CCOc1ccc2c(c1)OCO2	17.0	x	x	x	x	x	x
Cc1cc(C)nc(NS(=O)(=O)c2ccc(NC(=O)CSc3nc(-c4ccccc4)c(C#N)c(=O)[nH]3)cc2)n1	-5.4	-36.1	-3.9	50.0*	-0.2	72.2*	-2.4
COc1ccc(Cc2nnc(SCC(=O)N3CCN(c4ccccc4)CC3)o2)cc1	5.8	5.3	0.8	8.5	2.1	x	x
Cn1nc(CNC(=O)[C@@H]2CC=CCC2)c2ccccc2c1=O	1.0	x	x	x	x	x	x
O=C(COC(=O)CSc1cccc2cccc(Cl)c12)Nc1ncc(C(F)(F)F)cc1Cl	-1.1	-15.5	-1.2	31.3*	-2.7	39.0*	1.2
Oc1ccc(/C=N/Nc2nccnc2Cl)c(O)c1	x	-1.1	1.9	24.7*	-0.3	33.2*	23.9*
COc1cc2cc3c(N)c(C(=O)NCc4ccco4)sc3nc2cc1OC	-4.7	-18.9	1.1	x	-0.7	x	x
COc1cc(Cn2c3ccc(NC(=O)CCc4ccc(O)cc4)cc3c(=O)n2C)ccc1F	x	x	0.9	28.5*	i	20.0	-5.4
CCN1C(=O)Cc2cc(NS(=O)(=O)c3cnn(C)c3)ccc21	-18.0	x	x	x	x	x	x
Cc1cc(NC(=O)COc2ccc(Cl)cc2)n(C(C)C)n1	-1.0	x	x	x	x	x	x
COc1ccc(CNC(=O)c2c[nH]c3ccc(F)cc3c2=O)cc1	-9.0	x	x	x	x	x	x
NC(=NOCc1ccc([N+](=O)[O-])cc1)c1ccncc1	1.9	x	x	x	x	x	x
O=C(COc1ccc2ccccc2c1)Nc1ccc([N+](=O)[O-])c(C(F)(F)F)c1	5.0	x	x	x	x	x	x
O=c1c2c3c(sc2nc(SCc2ccc4c(c2)OCO4)n1-c1ccccc1)CCC3	5.0	x	x	x	x	x	x
CCC(=O)N1CCN(c2ccc(-n3c(=O)ccc4cnc5ccc(-c6cnc7ccccc7c6)cc5c43)cc2C(F)(F)F)CC1	x	x	x	37.1*	x	39.0*	32.6*
Cc1ccccc1NC(=O)CSc1ncnc2sc(C)c(C)c12	4.0	x	x	x	x	x	x
O=C(O)CSc1ncnc2scc(-c3ccccc3)c12	-1.8	-27.9	-1.8	48.1*	-0.4	71.7*	-8.0
CCCCc1c(Cc2cccc(F)c2)ncn1CCc1ccccc1OC	x	x	x	26.8*	x	19.0	16.9*
CCOC(=O)c1c(NC(=O)CN2CCN(CC)C(=O)C2=O)sc2c1CCCCC2	1.0	x	x	x	x	x	x
O=C(O)/C=C/c1ccc([N+](=O)[O-])o1	8.3	-27.2	-0.3	-17.6	-0.4	x	x
